In PubChem BioAssay (NCATS):
Several values for one entry are separate records, joined by “and”; a condition that tells them apart may be missing. Identical values can stand only once. Inconclusive results are not listed. Entries that show only a call come without a potency. Unmarked numbers belong to inactive results. Activity calls are given as the source filed them. Calls follow the shape of the dose curve; as a rule, active = well fitted curve in the direction sought with a large enough effect; inconclusive = small, poorly fitted or top-dose-only effect, or another doubt; inactive = no such curve, though single readings can be large; an effect the other way counts as inactive or inconclusive.

Key:
[1] = molecular target: Cytochrome P450 3A7 (Homo sapiens) (UniProt P24462); assay: Cytochrome P450 family 3 subfamily A member 7 (CYP3A7) small molecule antagonists: luciferase biochemical qHTS assay (AID 1963596); also: nearly all actives have a fitted effect of over 40% in size
Cytochrome P450 3A7 (Homo sapiens), sequence (P24462 whole entry, looked up): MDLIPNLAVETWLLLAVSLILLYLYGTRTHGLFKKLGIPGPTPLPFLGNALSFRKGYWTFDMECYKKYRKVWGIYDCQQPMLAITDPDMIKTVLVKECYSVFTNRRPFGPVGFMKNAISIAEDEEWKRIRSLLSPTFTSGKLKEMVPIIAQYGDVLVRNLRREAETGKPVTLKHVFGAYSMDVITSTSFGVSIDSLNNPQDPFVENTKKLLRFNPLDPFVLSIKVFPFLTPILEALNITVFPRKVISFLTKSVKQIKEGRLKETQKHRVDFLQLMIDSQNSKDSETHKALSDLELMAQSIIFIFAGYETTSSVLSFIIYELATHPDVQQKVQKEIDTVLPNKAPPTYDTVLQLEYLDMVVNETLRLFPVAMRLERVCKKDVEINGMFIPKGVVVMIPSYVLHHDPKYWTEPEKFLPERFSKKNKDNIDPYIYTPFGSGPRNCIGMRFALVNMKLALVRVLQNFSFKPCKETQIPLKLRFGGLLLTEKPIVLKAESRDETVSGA
Outline: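 P450-Glo luminescent assay: CYP3A7 enzyme converts a proluciferin substrate to luciferin, detected by luciferase reagent; light proportional to activity. Compounds in DMSO preincubated 10 min with enzyme-substrate mix at room temperature, then NADPH regeneration added for 1 h.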

[2] = Viability qHTS for spleen associated tyrosine kinase inhibitor (SYKi) naive MV4-11 cells (AID 1963823); also: nearly all actives have a fitted effect of over 40% in size
Outline: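 Luminescence from CellTiter-Glo, developed 10 min at room temperature, gave viability of MV4-11 cells never exposed to SYK inhibitor. Cells (500/well) had been incubated with compounds for 72 hr under standard culture conditions.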

[3] = Cellular viability qHTS for adrenocortical cancer (ACC) cell line SW-13 (AID 1963989); details: SW-13 ACC cells viability, CellTiter-Glo, 48 h; activity (max response): stronger effect = lower value; also: nearly all actives have a fitted effect of over 65% in size;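 as to activity (max response): cells grown in serum-free medium with ITS supplement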
Outline: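 SW-13 cells in ITS-supplemented serum-free DMEM were plated overnight, then exposed for 48 h at 37C to compound titrations (up to 46 uM final). Viability was read by CellTiter-Glo luminescence; four-parameter logistic fits gave IC50 and efficacy.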

[4] = Cellular viability qHTS for adrenocortical cancer (ACC) cell line NCI-H295R (AID 1963990); also: nearly all actives have a fitted effect of over 60% in size
Outline: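 Luminescent ATP read-out (CellTiter-Glo, 20 min RT) after 48 h drug exposure of NCI-H295R cells; a titration up to 46 uM final. Data normalized to doxorubicin (100% inhibition) and DMSO (0%); 4-parameter fit gives IC50, max response.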

[5] = Viability qHTS for spleen associated tyrosine kinase inhibitor (SYKi) drug resistant MV4-11 cells (AID 1963824); also: nearly all actives have a fitted effect of over 35% in size
Outline: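 SYK-inhibitor-resistant MV4-11 AML cells were seeded at 500 per well onto compound and cultured 72 hours (37 °C, 5% CO2). CellTiter-Glo was then added, and after 10 min at room temperature, luminescence gave viability.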
Potency is read from the fitted curve at half-maximal effect.

CCc1cccc(CC)c1NC(=O)CN(CC(=O)O)CC(=O)O
Potency [1]: inactive | Potency [2]: inactive | activity (max response) [3]: 1.3% | Potency [4]: inactive

CN(C)C/C=C(/c1ccc(Br)cc1)c1cccnc1
Potency [1]: inactive | Potency [2]: inactive | activity (max response) [3]: 3.23% | Potency [4]: inactive

NS(=O)(=O)c1cc(C2(O)NC(=O)c3ccccc32)ccc1Cl (stereo unspecified)
Potency [1]: inactive | Potency [2]: inactive | activity (max response) [3]: 17.7% | Potency [4]: inactive

CC(CC(C#N)(c1ccccc1)C(C)C)N(C)C (stereo unspecified)
Potency [1]: inactive | Potency [2]: inactive | activity (max response) [3]: 3.72% | Potency [4]: inactive

CC12CCC(CC1)C(C)(C)O2
Potency [1]: inactive | Potency [2]: inactive | activity (max response) [3]: 13.8% | Potency [4]: inactive

CCC(C(=O)O)c1ccc(N2Cc3ccccc3C2=O)cc1 (stereo unspecified)
Potency [1]: inactive | Potency [2]: inactive | activity (max response) [3]: 5.42% | Potency [4]: inactive

CN1CCOC(c2ccccc2)c2ccccc2C1 (stereo unspecified)
Potency [1]: inactive | Potency [2]: inactive | activity (max response) [3]: -0.385% | Potency [4]: inactive

COc1cc(C(=O)N2CCOCC2)cc(OC)c1OC
Potency [1]: inactive | Potency [2]: inactive | activity (max response) [3]: 1.89% | Potency [4]: inactive

O=C1Nc2cc(Cl)ccc2Oc2ccccc21
Potency [1]: inactive | Potency [2]: inactive | activity (max response) [3]: -3.37% | Potency [4]: inactive

CCc1cc(Cl)c(OC)c(C(=O)NC[C@@H]2CCCN2CC)c1O
Potency [1]: inactive | Potency [2]: inactive | activity (max response) [3]: -13.7% | Potency [4]: inactive

C[C@H](NC(CCc1ccccc1)C(=O)O)C(=O)N1CCC[C@H]1C(=O)O (stereo partly specified)
Potency [1]: inactive | Potency [2]: inactive | activity (max response) [3]: 8.08% | Potency [4]: inactive

C=CC(=O)Nc1cccc(Nc2nc(Nc3ccc(N4CCN(C(C)=O)CC4)cc3OC)ncc2C(F)(F)F)c1
Potency [1]: inactive | Potency [2]: 1.64 µM (active) and 1.05 µM (active) | Potency [3]: 2.24 µM (active) | Potency [4]: 3.55 µM (active)

CCCCCCCCOc1ccc(C(=O)c2ccccc2)c(O)c1
Potency [1]: inactive | Potency [2]: inactive | activity (max response) [3]: 12.8% | Potency [4]: inactive

COc1ccc(CN(CCN(C)C)c2ccccn2)cc1
Potency [1]: inactive | Potency [2]: 16.8 µM (active) | activity (max response) [3]: 2.63% | Potency [4]: inactive

CCCCCCCCCCCCCCCCN
Potency [1]: inactive | Potency [2]: inactive | Potency [4]: inactive

Cc1onc(-c2ccccc2)c1C(=O)Cl
Potency [1]: inactive | Potency [2]: inactive | activity (max response) [3]: 12.7% | Potency [4]: inactive

O=C1CC2(CCCC2)CC(=O)N1
Potency [1]: inactive | Potency [2]: inactive | activity (max response) [3]: 11.4% | Potency [4]: inactive

O=C(O)CCCCC1CCSS1 (stereo unspecified)
Potency [1]: inactive | Potency [2]: inactive | activity (max response) [3]: 9% | Potency [4]: inactive

Cc1cc(=O)oc2cc(O[C@@H]3SC[C@@H](O)[C@H](O)[C@H]3O)ccc12
Potency [1]: inactive | Potency [2]: inactive | activity (max response) [3]: 12.3% | Potency [4]: inactive

CCCCNC(=O)[C@@H]1Cc2ccccc2N1C(=O)[C@@H](N)CC
Potency [1]: inactive | Potency [5]: inactive

C=CCOc1ccccc1OCC(O)CNC(C)C (stereo unspecified)
Potency [1]: inactive | Potency [2]: inactive | Potency [4]: inactive

CCCN1CCC(c2cccc(S(C)(=O)=O)c2)CC1
Potency [1]: inactive | Potency [5]: inactive

CCOC(=O)c1ccc(NC(=O)CN2CCCCC2)cc1
Potency [1]: inactive | Potency [2]: inactive | Potency [4]: inactive

CN(C)c1nc(NC2CCC(NC(=O)c3ccc(F)c(F)c3)CC2)nc2ccccc12 (stereo unspecified)
Potency [1]: inactive | Potency [5]: 0.82 µM (active)

Nc1nc(Cl)nc2c1ncn2[C@@H]1O[C@H](CO)[C@@H](O)[C@@H]1F
Potency [1]: inactive | Potency [5]: 188 nM (active) and 332 nM (active)

Cc1onc(-c2ccccc2)c1C(=O)N1CCN(c2ccc([N+](=O)[O-])cc2Cl)CC1
Potency [1]: inactive | Potency [5]: 13 µM (active)

CCC(=O)N1CCOc2c(cc(-c3ccc(OC)c(OC)c3)cc2OC[C@H]2CCCN(C)C2)C1
Potency [1]: inactive | Potency [5]: 7.31 µM (active)

Cc1ccc(C(=O)c2ccc(CC(=O)O)n2C)cc1
Potency [1]: inactive | Potency [5]: inactive

CN(C)C(=O)C(=O)c1cn(C)c2cc(Cl)c(C(=O)N3CCC(Cc4ccc(F)cc4)CC3)cc12
Potency [1]: inactive | Potency [5]: 8.2 µM (active)

CC(C)(C)NCC(O)COc1cccc2c1CCCC2=O (stereo unspecified)
Potency [1]: inactive | Potency [5]: inactive

CC1(C)Oc2ccc(C#N)cc2[C@@H](N2CCCC2=O)[C@@H]1O
Potency [1]: inactive | Potency [2]: inactive | Potency [4]: inactive

CCOC(=O)n1ccn(C)c1=S
Potency [1]: inactive | Potency [2]: inactive | Potency [4]: inactive

CC(=O)N/N=C/c1ccc([N+](=O)[O-])o1
Potency [1]: inactive | Potency [5]: 23.7 µM (active)

CCCNc1ccc2ncc(-c3ccc4[nH]ncc4c3)n2n1
Potency [1]: inactive | Potency [5]: 0.0116 µM (active)

CCn1c2ccccc2c2cc(Nc3ccnc(NCCCN4CCOCC4)n3)ccc21
Potency [1]: inactive | Potency [5]: 2.59 µM (active)

C[C@]12C=CC(=O)C=C1CC[C@@H]1[C@@H]2[C@@H](O)C[C@@]2(C)[C@H]1CC[C@]2(O)C(=O)COC(=O)CCC(=O)O
Potency [1]: inactive | Potency [5]: inactive

Cc1nc(NC(=O)N2CCC[C@H]2C(N)=O)sc1-c1ccnc(C(C)(C)C(F)(F)F)c1
Potency [1]: inactive | Potency [2]: 13 µM (active) | Potency [4]: 11.2 µM (active)

CCN1CCC[C@@H]1CNC(=O)c1ccc2c(c1)NC(=O)c1cccc(C)c1S2
Potency [1]: 20 µM (active) | Potency [5]: 20.6 µM (active)

CC(C(=O)O)c1ccc(C(=O)c2cccs2)cc1 (stereo unspecified)
Potency [1]: inactive | Potency [5]: inactive

Cc1c(C(C)C)c(=O)n(-c2ccccc2)n1C
Potency [1]: inactive | Potency [2]: inactive | Potency [4]: inactive

CCNC(=O)N1CCCN(c2ccc(C(=O)NCCc3ccc(Cl)cc3Cl)cc2NC(=O)c2cccc(Cl)c2)CC1
Potency [1]: inactive | Potency [5]: 20.6 µM (active)

CCc1cc2c(=O)c(-c3nc4ccccc4s3)coc2c(CN2CCCCC2)c1O
Potency [1]: inactive | Potency [5]: inactive

COc1ccccc1-c1ccc(-c2cn(C(=O)N3CCCCC3Cc3ccccc3)nn2)cc1 (stereo unspecified)
Potency [1]: inactive | Potency [5]: 14.6 µM (active)

CCCN1CCC[C@@H](c2cccc(S(C)(=O)=O)c2)C1
Potency [1]: inactive | Potency [5]: 10.3 µM (active)

Cc1c(C(=O)Nc2ccc(N3CC(C)OC(C)C3)nc2)cccc1-c1ccc(OC(F)(F)F)cc1 (stereo unspecified)
Potency [1]: inactive | Potency [5]: 10.3 µM (active)

C[N+]1(CC2COC(c3ccccc3)(c3ccccc3)O2)CCCCC1 (stereo unspecified)
Potency [1]: inactive | Potency [5]: 10 µM (active)

CCC[C@H](N[C@@H](C)C(=O)N1[C@H](C(=O)O)C[C@@H]2CCCC[C@@H]21)C(=O)O
Potency [1]: inactive | Potency [5]: inactive

CN1CCN(C2=Nc3ccccc3Nc3ccc(O)cc32)CC1
Potency [1]: inactive | Potency [5]: inactive

CC1(c2nc3c(C(N)=O)cccc3[nH]2)CCCN1 (stereo unspecified)
Potency [1]: inactive | Potency [5]: inactive

O=C(O)c1ccc[n+]([O-])c1
Potency [1]: inactive | Potency [2]: inactive | Potency [4]: inactive

COc1ccnc(CCc2nc3ncccc3[nH]2)c1
Potency [1]: inactive | Potency [5]: inactive

O=C(NCc1ccccc1)c1ccc2c(=O)n(-c3cccc(C(F)(F)F)c3)c(=S)[nH]c2c1
Potency [1]: inactive | Potency [5]: inactive

Clc1ccccc1-c1nc(-c2ccncc2)no1
Potency [1]: inactive | Potency [5]: 11.9 µM (active)

O=c1cc(N2CCN(c3cccc(C(F)(F)F)c3)CC2)[nH]c(=O)n1C1CCCCC1
Potency [1]: inactive | Potency [5]: inactive

CC(C)CCC(=O)CC1c2ccccc2C(=O)N1c1ccc2ccc(Cl)nc2n1 (stereo unspecified)
Potency [1]: inactive | Potency [5]: inactive

COc1cc(N2CCOCC2)ccc1NC(=O)c1csc(-c2cccnc2)n1
Potency [1]: inactive | Potency [5]: 0.259 µM (active)

CN1CCc2cc(Cl)c(O)cc2[C@@H](c2cccc3c2OCC3)C1
Potency [1]: inactive | Potency [5]: 11.6 µM (active)

FC(F)(F)c1nnc2c(Sc3ccccc3)nc3ccc(Cl)cc3n12
Potency [1]: inactive | Potency [5]: 0.731 µM (active)

N[C@@H](CC(=O)N1CCn2c(nnc2C(F)(F)F)C1)Cc1[nH]nc2c(F)c(F)ccc12
Potency [1]: inactive | Potency [5]: inactive
